# Assay results taken from PubChem BioAssay (Tox21).
# Where “and” joins values, the source holds several entries; their conditions need not be identical. Equal values may be shown once. Where a structure was tested more than once in an assay, its records may differ in their call. Calls of active or inactive are those of the source. Unless noted, the call rests on the fitted dose curve; in most records, active means well fitted curve in the direction sought with a large enough effect in the repeat runs; inconclusive means weak or mixed curves; inactive means no such curve, though single readings can be large; an effect the other way counts as inactive or inconclusive.
# Key:
# [1] = qHTS assay to identify small molecule antagonists of the thyroid receptor (TR) signaling pathway - cell viability counter screen (AID 743064); further: nearly all actives have a fitted effect of over 50% in size; further: potency means the concentration at half of the fitted maximal effect
# In short: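 Same-well viability check: GH3.TRE-Luc cells stimulated with 1 nM T3 alongside test compound for 23.5 h, followed by CellTiter-Fluor fluorescence.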
# [2] = qHTS assay to identify small molecule antagonists of the thyroid receptor (TR) signaling pathway (AID 743065); further: potency means the concentration at half of the fitted maximal effect; nearly all actives have a fitted effect of over 55% in size
# In short: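 GH3.TRE-Luc rat pituitary cells (two TREs driving luciferase) were dosed with compound, then stimulated with 1 nM T3 (final) for 23.5 h at 37 C. ONE-Glo luminescence was the read-out, with CellTiter-Fluor fluorescence as the cytotoxicity counter-screen.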
# [3] = target: Aromatase (Homo sapiens) (UniProt P11511); test: qHTS assay to identify aromatase inhibitors (AID 743083); further: nearly all actives have a fitted effect of over 55% in size; further: potency means the concentration at half of the fitted maximal effect
# [4] = qHTS assay to identify aromatase inhibitors - cell viability counter screen (AID 743084);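 further: cells stimulated with testosterone during compound exposure; nearly all actives have a fitted effect of over 55% in size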; further: potency means the concentration at half of the fitted maximal effect
# [5] = target: Aryl hydrocarbon receptor (Homo sapiens) (UniProt P35869); test: qHTS assay to identify small molecule that activate the aryl hydrocarbon receptor (AhR) signaling pathway (AID 743085); further: nearly all actives have a fitted effect of over 15% in size; further: potency means the concentration at half of the fitted maximal effect
# In short: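 Reporter assay in engineered HepG2 line HG2L7.5c1, whose plasmid carries twenty dioxin responsive elements upstream of firefly luciferase. Treatment lasted 24 h at 37C; ONE-Glo luminescence gauged induction.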
# [6] = qHTS assay to identify small molecule antagonists of the peroxisome proliferator-activated receptor gamma (PPARg) signaling pathway - cell viability counter screen (AID 743194); settings: Potency: co-treated with 50 nM rosiglitazone unless noted; further: nearly all actives have a fitted effect of over 55% in size; further: potency means the concentration at half of the fitted maximal effect
# In short: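 Cytotoxicity counter screen in PPARg-bla HEK293H cells, same wells as reporter assay. Compounds plus 50 nM rosiglitazone (final) for 17 h at 37 C, then viability read by CellTiter-Glo luminescence.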
# [7] = qHTS assay for small molecule agonists of the antioxidant response element (ARE) signaling pathway - cell viability counter screen (AID 743203; calls by dose curve; further: nearly all actives have a fitted effect of over 55% in size; further: potency means the concentration at half of the fitted maximal effect)
# In short: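 ATP content via CellTiter-Glo luminescence served as the viability measure. Cells: ARE-bla HepG2, 2,000 per well. Exposure: 16 hrs, 37C/5% CO2.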
# [8] = system: thyroid hormone receptor (rat, GH3 cells); test: qHTS assay to identify small molecule agonists of the thyroid receptor (TR) signaling pathway (AID 743066; calls by dose curve; further: on the % scale 0 is the no-effect control and ±100 the full control effect)
# [9] = qHTS assay to identify small molecule antagonists of the estrogen receptor alpha (ER-alpha) signaling pathway - cell viability counter screen (AID 743074; calls by dose curve;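 further: HEK293 cells carrying ER-alpha-UAS-bla reporter stimulated with 17beta-estradiol; nearly all actives have a fitted effect of over 45% in size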; further: potency means the concentration at half of the fitted maximal effect)
# [10] = qHTS assay to identify small molecule antagonists of the estrogen receptor alpha (ER-alpha) signaling pathway using the BG1 cell line - cell viability counter screen (AID 743081);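 further: compound given together with 17beta-estradiol as the ER stimulus; nearly all actives have a fitted effect of over 45% in size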; further: potency means the concentration at half of the fitted maximal effect
# [11] = qHTS assay for small molecule agonists of the antioxidant response element (ARE) signaling pathway (AID 743202; active means well fitted activation curve with a large enough effect in the signal ratio in the repeat runs, not every such curve was filed as active; inconclusive means weak or mixed curves, or effect the other way; inactive means no such curve, though single readings can be large or run the other way; the % refers to the signal ratio; further: potency means the concentration at half of the fitted maximal effect)
# In short: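 HepG2 ARE-bla reporter line, 2,000 cells/well; 5 h preincubation 37 C/5% CO2; compound (DMSO) 16 h 37 C; B/G FRET substrate 2 h RT; fluorescence intensity.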
# [12] = qHTS assay for small molecule activators of the heat shock response signaling pathway - cell viability counter screen (AID 743209); further: nearly all actives have a fitted effect of over 50% in size; further: potency means the concentration at half of the fitted maximal effect
# In short: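 Compounds dissolved in DMSO were added to overnight-plated HSE-bla HeLa cells and left 5 h at 37 C. Cell viability was quantified by luminescence using CellTiter-Glo.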
# [13] = qHTS assay to identify small molecule that activate the aryl hydrocarbon receptor (AhR) signaling pathway - cell viability counter screen (AID 743086); further: nearly all actives have a fitted effect of over 45% in size; further: potency means the concentration at half of the fitted maximal effect
# In short: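 HepG2-AhR-luc (HG2L7.5c1) cells, 4000/well, treated 24 h at 37 C with compound; viability measured as CellTiter-Fluor fluorescence after 30 min in the same wells as the luciferase read.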
# [14] = target: Estrogen receptor (Homo sapiens) (UniProt P03372); test: qHTS assay to identify small molecule agonists of the estrogen receptor alpha (ER-alpha) signaling pathway (AID 743075; calls by dose curve;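 further: HEK293 GripTite cells with ER-alpha and UAS-driven beta-lactamase reporter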; further: potency means the concentration at half of the fitted maximal effect)
# [15] = target: Estrogen receptor (Homo sapiens) (UniProt P03372); test: qHTS assay to identify small molecule agonists of the estrogen receptor alpha (ER-alpha) signaling pathway using the BG1 cell line (AID 743079); settings: BG1Luc4E2 cells, ERE-luciferase agonist, 22 h; activation: at 70.3 µM (top of the series); further: on the % scale 0 is the no-effect control and ±100 the full control effect; nearly all actives have a fitted effect of over 20% in size
# [16] = qHTS assay for small molecule activators of the heat shock response signaling pathway (AID 743210; active means well fitted activation curve with a large enough effect in the signal ratio in the repeat runs, with a control signal flat, not every such curve was filed as active; inconclusive means weak or mixed curves; the % refers to the signal ratio;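 further: HeLa cells with beta-lactamase reporter driven by heat shock elements; on the % scale 0 is the no-effect control and ±100 the full control effect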)
# In short: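 Beta-lactamase reporter read-out: FRET substrate fluorescence after 2.5 h at RT, following 5 h compound treatment at 37 C of HeLa cells carrying HSE-driven bla reporter; quantitative HTS format.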
# [17] = target: Estrogen receptor (Homo sapiens) (UniProt P03372); test: qHTS assay to identify small molecule antagonists of the estrogen receptor alpha (ER-alpha) signaling pathway (AID 743069; active means well fitted curve in the direction sought with a large enough effect in the signal ratio in the repeat runs, not every such curve was filed as active; inconclusive means weak or mixed curves, or effect the other way; inactive means no such curve, though single readings can be large or run the other way; the % refers to the signal ratio; further: on the % scale 0 is the no-effect control and ±100 the full control effect)
# In short: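 Beta-lactamase FRET fluorescence is read after 2 hr at room temperature with LiveBLAzer B/G substrate. Before that, ER-alpha-bla HEK293 cells sit 4 hr after plating, then receive compound plus 17beta-estradiol and incubate 18 hr at 37C.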
# [18] = target: Peroxisome proliferator-activated receptor gamma (Homo sapiens) (UniProt P37231); test: qHTS assay to identify small molecule antagonists of the peroxisome proliferator-activated receptor gamma (PPARg) signaling pathway (AID 743191; calls by dose curve; further: on the % scale 0 is the no-effect control and ±100 the full control effect; nearly all actives have a fitted effect of over 30% in size)
# In short: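 GeneBLAzer PPARg UAS-bla HEK293H cells, 5 h post-plating, exposed to compounds 17 h at 37C. LiveBLAzer B/G FRET substrate added for 1 h at room temperature; beta-lactamase reporter read by fluorescence intensity.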
# [19] = qHTS assay to identify small molecule antagonists of the estrogen receptor alpha (ER-alpha) signaling pathway using the BG1 cell line (AID 743080; calls by dose curve;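 further: BG1 cells stimulated with 17beta-estradiol alongside compound; potency means the concentration at half of the fitted maximal effect; nearly all actives have a fitted effect of over 25% in size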)
# In short: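 Luminescence from a 4×ERE-luciferase reporter in BG1-Luc-4E2 cells served as read-out. Cells, pre-cultured 5 days in stripped-serum phenol-red-free medium, were exposed to compound with 17beta-estradiol co-stimulation for 21.5 h at 37 C.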
# [20] = target: Peroxisome proliferator-activated receptor gamma (Homo sapiens) (UniProt P37231); test: qHTS assay to identify small molecule agonists of the peroxisome proliferator-activated receptor gamma (PPARg) signaling pathway (AID 743094; active means well fitted activation curve with a large enough effect in the signal ratio in the repeat runs, not every such curve was filed as active; inconclusive means weak or mixed curves, or effect the other way; inactive means no such curve, though single readings can be large or run the other way; the % refers to the signal ratio; further: on the % scale 0 is the no-effect control and ±100 the full control effect)
# In short: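 Agonism was assessed in a beta-lactamase reporter system, HEK293H cells with a stably integrated UAS-bla construct under PPARg control; the 17 h treatment at 37C preceded a 1 h room-temperature FRET substrate read.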
# Estrogen receptor (Homo sapiens), sequence (P03372 whole entry, looked up): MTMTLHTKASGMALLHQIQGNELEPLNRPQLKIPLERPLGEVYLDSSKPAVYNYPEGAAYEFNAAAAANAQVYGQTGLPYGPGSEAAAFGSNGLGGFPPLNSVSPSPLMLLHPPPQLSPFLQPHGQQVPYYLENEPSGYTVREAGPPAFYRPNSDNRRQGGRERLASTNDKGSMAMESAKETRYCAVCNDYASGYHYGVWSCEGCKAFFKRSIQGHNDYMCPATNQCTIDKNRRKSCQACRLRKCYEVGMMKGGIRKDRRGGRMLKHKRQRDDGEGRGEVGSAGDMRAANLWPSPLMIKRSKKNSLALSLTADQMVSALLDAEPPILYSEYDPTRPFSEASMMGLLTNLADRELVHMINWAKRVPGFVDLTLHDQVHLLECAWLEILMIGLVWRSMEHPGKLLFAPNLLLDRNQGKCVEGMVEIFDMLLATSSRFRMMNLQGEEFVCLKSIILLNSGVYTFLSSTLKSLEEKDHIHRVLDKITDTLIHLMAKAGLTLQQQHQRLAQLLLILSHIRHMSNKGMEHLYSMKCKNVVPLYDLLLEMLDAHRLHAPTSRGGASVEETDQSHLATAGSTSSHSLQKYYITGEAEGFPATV
# Peroxisome proliferator-activated receptor gamma (Homo sapiens), sequence (P37231 whole entry, looked up): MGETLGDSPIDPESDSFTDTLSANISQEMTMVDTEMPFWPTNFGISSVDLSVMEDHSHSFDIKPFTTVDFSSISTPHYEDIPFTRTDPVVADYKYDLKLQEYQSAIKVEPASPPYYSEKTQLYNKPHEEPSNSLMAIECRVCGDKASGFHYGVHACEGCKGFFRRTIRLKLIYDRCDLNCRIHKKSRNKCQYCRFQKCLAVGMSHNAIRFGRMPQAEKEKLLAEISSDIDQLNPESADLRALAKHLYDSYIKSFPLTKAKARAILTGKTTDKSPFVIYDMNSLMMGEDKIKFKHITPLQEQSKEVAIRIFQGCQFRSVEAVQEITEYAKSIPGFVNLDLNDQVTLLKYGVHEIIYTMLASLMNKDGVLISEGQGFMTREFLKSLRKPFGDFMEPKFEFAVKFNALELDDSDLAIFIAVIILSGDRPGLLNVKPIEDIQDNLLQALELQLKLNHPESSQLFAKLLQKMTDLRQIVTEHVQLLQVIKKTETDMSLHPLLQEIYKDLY
# Aromatase (Homo sapiens), sequence (P11511 whole entry, looked up): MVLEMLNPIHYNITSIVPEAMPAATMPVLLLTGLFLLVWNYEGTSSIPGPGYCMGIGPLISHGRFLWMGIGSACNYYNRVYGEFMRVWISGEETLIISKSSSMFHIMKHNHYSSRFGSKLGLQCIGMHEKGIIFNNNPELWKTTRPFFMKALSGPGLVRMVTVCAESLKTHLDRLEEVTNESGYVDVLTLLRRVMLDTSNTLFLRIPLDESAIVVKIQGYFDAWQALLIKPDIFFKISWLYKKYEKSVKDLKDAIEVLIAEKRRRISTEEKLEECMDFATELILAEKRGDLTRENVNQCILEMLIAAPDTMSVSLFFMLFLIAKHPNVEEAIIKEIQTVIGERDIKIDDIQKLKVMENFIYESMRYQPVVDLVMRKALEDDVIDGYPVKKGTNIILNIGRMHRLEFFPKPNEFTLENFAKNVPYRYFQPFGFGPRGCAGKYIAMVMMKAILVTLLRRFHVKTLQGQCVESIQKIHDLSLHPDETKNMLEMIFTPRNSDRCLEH
# Aryl hydrocarbon receptor (Homo sapiens), sequence (P35869 whole entry, looked up): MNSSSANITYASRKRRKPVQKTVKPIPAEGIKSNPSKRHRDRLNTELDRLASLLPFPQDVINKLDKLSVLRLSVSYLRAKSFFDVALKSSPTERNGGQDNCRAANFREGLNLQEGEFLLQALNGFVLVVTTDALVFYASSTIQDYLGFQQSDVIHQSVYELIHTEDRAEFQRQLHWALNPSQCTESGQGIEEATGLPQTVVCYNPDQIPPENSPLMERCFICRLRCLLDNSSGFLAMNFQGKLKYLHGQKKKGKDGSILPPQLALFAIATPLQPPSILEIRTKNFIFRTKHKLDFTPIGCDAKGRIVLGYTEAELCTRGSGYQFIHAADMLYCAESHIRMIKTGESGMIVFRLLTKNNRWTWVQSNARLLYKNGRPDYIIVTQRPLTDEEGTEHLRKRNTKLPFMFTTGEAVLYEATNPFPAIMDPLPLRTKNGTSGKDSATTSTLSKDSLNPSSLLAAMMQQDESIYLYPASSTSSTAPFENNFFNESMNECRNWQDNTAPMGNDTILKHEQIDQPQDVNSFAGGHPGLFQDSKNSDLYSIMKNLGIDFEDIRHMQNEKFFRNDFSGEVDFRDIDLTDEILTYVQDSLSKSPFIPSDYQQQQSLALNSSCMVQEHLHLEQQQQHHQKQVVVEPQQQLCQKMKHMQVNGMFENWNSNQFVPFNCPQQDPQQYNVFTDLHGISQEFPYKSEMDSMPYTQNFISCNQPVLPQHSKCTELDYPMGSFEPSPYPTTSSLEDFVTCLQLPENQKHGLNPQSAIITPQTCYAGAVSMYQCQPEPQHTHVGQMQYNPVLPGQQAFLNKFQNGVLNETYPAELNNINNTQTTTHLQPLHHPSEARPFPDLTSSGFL
structure (smiles),measurement,setting,value
CCC[CH2][Sn]([CH2]CCC)([CH2]CCC)[CH2]CCC,Potency,[1],30.6 µM (active)
same,Potency,[2],19.3 µM (active)
same,Potency,[3],inactive
same,Potency,[4],43.3 µM (active)
same,Potency,[5],inactive
same,Potency,[6],19.5 µM (active)
same,Potency,[7],15.4 µM (active)
CC(=O)[O-].CC(=O)[O-].CC(=O)[O-].[Sb+3],"activity change, negative = cytotoxic",[1],15.9% [at 8.44 µM] (inactive)
same,activation,[8],0.26% [at 8.08 µM] (inactive)
same,"activity, negative = cytotoxicity",[9],16.3% [at 6.72 µM] (inactive)
same,"activity change, negative = cytotoxicity",[10],10.6% [at 8.47 µM] (inactive)
same,"activity, negative = inhibition",[3],2.18% [at 8.47 µM] (inactive)
same,"activity change, negative = cytotoxicity",[4],6.01% [at 8.47 µM] (inactive)
same,activation,[5],0.374% [at 8.47 µM] (inactive)
same,"activity change, negative = cytotoxicity",[6],"-5.68% [at 5.95 µM, co-treated with 50 nM rosiglitazone] (inactive)"
same,activation,[11],-8.79% [at 8.36 µM] (inactive)
same,"viability change, negative = cytotoxic",[7],-9.94% [at 8.36 µM] (inactive)
same,"activity change, negative = cytotoxicity",[12],4.7% [at 5.95 µM] (inactive)
CC(=O)[O-].CC(=O)[O-].O.O.[Zn+2],Potency,[1],inactive
same,Potency,[8],inactive
same,Potency,[10],inactive
same,Potency,[3],inactive
same,Potency,[4],inactive
same,Potency,[13],inactive
same,Potency,[6],inactive
same,Potency,[11],inactive
same,Potency,[7],inactive
same,Potency,[12],inactive
CN1CCc2cc(Cl)c(O)cc2[C@H]2c3ccccc3CC[C@@H]21,Potency,[1],13.3 µM (active)
same,Potency,[2],13.3 µM (active)
same,Potency,[9],inactive
same,Potency,[14],inactive
same,Potency,[15],inactive
same,Potency,[3],inactive
same,Potency,[4],inactive
same,Potency,[5],inactive
same,Potency,[6],inactive
same,Potency,[11],inactive
same,Potency,[7],inactive
same,Potency,[12],inactive
same,Potency,[16],inactive
O=[N+]([O-])c1cc(C(F)(F)F)c(Cl)c([N+](=O)[O-])c1Nc1ncc(C(F)(F)F)cc1Cl,Potency,[1],5.45 µM (active)
same,Potency,[2],2.17 µM (active)
same,Potency,[9],49 µM (active)
same,Potency,[14],49000 nM [inconclusive] (active)
same,Potency,[10],68.6 µM (active)
same,Potency,[3],2.73 µM (active)
same,Potency,[4],21.7 µM (active)
same,Potency,[5],77 µM (active)
same,Potency,[13],13.7 µM (active)
same,Potency,[6],1.1 µM (active)
same,Potency,[7],7.7 µM (active)
same,Potency,[12],6.16 µM (active)
CCN(CC)C(=S)S,Potency,[1],1.19 µM (active)
same,Potency,[8],inactive
same,Potency,[17],inactive
same,Potency,[9],inactive
same,Potency,[14],inactive
same,Potency,[15],inactive
same,Potency,[10],inactive
same,Potency,[4],8.71 µM (active) and 7.65 µM (active) and 4.86 µM (active)
same,Potency,[5],inactive
same,Potency,[13],inactive and 19.2 µM (active) and 30.6 µM (active)
same,Potency,[18],inactive
same,Potency,[7],inactive
same,Potency,[12],6.98 µM (active) and 2.75 µM (active)
COc1ccc(Cc2nccc3cc(OC)c(OC)cc23)cc1OC,Potency,[1],inactive
same,Potency,[8],inactive
same,Potency,[9],inactive
same,Potency,[10],inactive
same,Potency,[3],inactive
same,Potency,[4],inactive
same,Potency,[18],inactive
same,Potency,[6],inactive
same,Potency,[7],inactive
same,Potency,[12],inactive
same,Potency,[16],inactive
COC(=O)N(OC)c1ccccc1COc1ccn(-c2ccc(Cl)cc2)n1,Potency,[1],61.1 µM (active)
same,Potency,[2],0.137 µM (active)
same,Potency,[14],275 nM [inconclusive] (active)
same,Potency,[19],770 nM (active)
same,Potency,[3],61.1 µM (active)
same,Potency,[5],inactive
same,Potency,[13],inactive
same,Potency,[20],inactive
same,Potency,[11],433 nM (active)
same,Potency,[7],43.3 µM (active)
same,Potency,[12],inactive
CC(O)C(=O)[O][Hg][c]1ccccc1 (stereo not drawn),Potency,[1],0.686 µM (active)
same,Potency,[2],0.344 µM (active)
same,Potency,[9],5.49 µM (active)
same,Potency,[14],692 nM [fluorescent] (active)
same,Potency,[10],3.06 µM (active)
same,Potency,[3],0.969 µM (active)
same,Potency,[4],1.09 µM (active)
same,Potency,[5],inactive
same,Potency,[7],0.686 µM (active)
same,Potency,[12],1.95 µM (active)
Fc1ccc(C(OCCN2CCN(CCCc3ccccc3)CC2)c2ccc(F)cc2)cc1,Potency,[1],9.44 µM (active)
same,Potency,[2],7.5 µM (active)
same,Potency,[9],15.1 µM (active)
same,Potency,[14],inactive
same,Potency,[10],21.1 µM (active)
same,Potency,[3],18.8 µM (active)
same,Potency,[4],26.6 µM (active)
same,Potency,[5],inactive
same,Potency,[6],16.8 µM (active)
same,Potency,[7],29.8 µM (active)
